About 83,000 compounds went through this panel and 20% of them were active in at least one assay; those are over-represented in the sample as a whole.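 Method: cells in 96-well plates; compound added at one concentration; 48 h incubation; percent growth measured; values under 10 scored active.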 Calls of active or inactive are those of the source.
Tests used:
Experiment in all cases: NCI-60 one-dose screen, 48 h (100 = growth as untreated, 0 = no growth, -100 = all killed)
Details in all cases: 10 µM unless noted
NCI-H23 lung = test system: NCI-H23 lung
NCI-H322M lung = test system: NCI-H322M lung
HOP-62 NSCLC = test system: HOP-62 NSCLC
NCI-H460 lung = test system: NCI-H460 lung
HOP-92 NSCLC = test system: HOP-92 NSCLC
NCI-H522 lung = test system: NCI-H522 lung
A549/ATCC NSCLC = test system: A549/ATCC NSCLC
786-0 renal = test system: 786-0 renal
COLO 205 colon = test system: COLO 205 colon

Measured: growth

CC(=O)c1c(Nc2ccc(F)c(F)c2F)[nH]c2c(F)cc(F)cc2c1=O
active: NCI-H23 lung -3.83% | NCI-H322M lung 4.47% | HOP-62 NSCLC -21.5% | NCI-H460 lung 2.98% | HOP-92 NSCLC -18.8% | NCI-H522 lung -11.1% | A549/ATCC NSCLC 4.48% | COLO 205 colon -65%
inactive: 786-0 renal 12.1%

FC(F)(F)c1[nH]ncc1-c1nc2c(N3CCCCC3)cc3[nH]ncc3c2c2c1CCCC2
active: NCI-H23 lung -9.72% | NCI-H322M lung -2.53% | HOP-92 NSCLC -10.2% | NCI-H522 lung -28.4% | A549/ATCC NSCLC 5.13% | 786-0 renal -1.84% | COLO 205 colon -33.7%

Nc1c(C(=O)Nc2ccccn2)sc2nc3c(cc12)C(O)CCC3 (stereo not given)
inactive: NCI-H23 lung 45.1% | NCI-H322M lung 36.5% | HOP-62 NSCLC 26.3% | NCI-H460 lung 13.7% | HOP-92 NSCLC 50.9% | NCI-H522 lung 11.8% | A549/ATCC NSCLC 36.4% | 786-0 renal 32.9% | COLO 205 colon 23.6%

COc1ccc2c(c1)c(-c1cc(-c3cn(C)c4ccc(OC)cc34)on1)cn2C
inactive: NCI-H23 lung 84.1% | NCI-H322M lung 96.6% | HOP-62 NSCLC 141% | NCI-H460 lung 109% | HOP-92 NSCLC 59% | NCI-H522 lung 90.2% | A549/ATCC NSCLC 109% | 786-0 renal 102% | COLO 205 colon 112%

Cc1ccc(O)c(NC(=O)c2ccc(CNc3ccnc(C(F)(F)F)c3)cc2)c1
inactive: NCI-H23 lung 81.1% | NCI-H322M lung 65.3% | HOP-62 NSCLC 56% | NCI-H460 lung 18.8% | HOP-92 NSCLC 92.1% | NCI-H522 lung 67.6% | A549/ATCC NSCLC 53% | 786-0 renal 48.8% | COLO 205 colon 152%

C=C1C(=O)O[C@H]2[C@H]1CC/C(COC(=O)c1cc3cc(F)ccc3[nH]1)=C\CC[C@@]1(C)O[C@@H]21
active: NCI-H23 lung -66.4% | NCI-H322M lung -35.7% | HOP-62 NSCLC -50.8% | NCI-H460 lung -59.2% | HOP-92 NSCLC -84.9% | NCI-H522 lung -68.9% | A549/ATCC NSCLC -61.9% | 786-0 renal -89.6% | COLO 205 colon -68.7%

S=c1[nH]c2cc(Cl)ccc2o1
inactive: NCI-H23 lung 104% | NCI-H322M lung 107% | HOP-62 NSCLC 102% | NCI-H460 lung 100% | HOP-92 NSCLC 82.6% | NCI-H522 lung 102% | A549/ATCC NSCLC 118% | 786-0 renal 92.7% | COLO 205 colon 110%

Cc1cccc(-n2c(C)nc3ccc(N4CCCNC4=O)cc3c2=O)c1
inactive: NCI-H23 lung 98.5% | NCI-H322M lung 103% | HOP-62 NSCLC 101% | NCI-H460 lung 112% | HOP-92 NSCLC 95.1% | NCI-H522 lung 96.4% | A549/ATCC NSCLC 102% | 786-0 renal 102% | COLO 205 colon 105%

N=c1sc(Cc2cc(Cl)ccc2Cl)cn1CC(=O)c1ccccc1
inactive: NCI-H23 lung 68.4% | NCI-H322M lung 56.4% | HOP-62 NSCLC 74.6% | HOP-92 NSCLC 51.2% | NCI-H522 lung 39.8% | A549/ATCC NSCLC 30% | 786-0 renal 78.4% | COLO 205 colon 72.1%

CCCCCCCCn1ccc2cc(NC(=O)Cn3cc(CN4CCN(CC)CC4)nn3)ccc21
inactive: NCI-H23 lung 105% | NCI-H322M lung 78.3% | HOP-62 NSCLC 89.8% | NCI-H460 lung 13.8% | HOP-92 NSCLC 54.7% | NCI-H522 lung 86.9% | A549/ATCC NSCLC 64% | 786-0 renal 57.9%
active: COLO 205 colon -70.2%

Clc1ccc(-c2cn3ccsc3n2)c(Cl)c1Cl
inactive: NCI-H23 lung 89.8% | NCI-H322M lung 118% | HOP-62 NSCLC 84.9% | NCI-H460 lung 105% | HOP-92 NSCLC 58.8% | NCI-H522 lung 81.3% | A549/ATCC NSCLC 97.5% | 786-0 renal 103% | COLO 205 colon 94.9%

Cc1ccc(-c2csc(NC(=O)N3CCN(c4cc5c(cc4F)c(=O)c(C(=O)O)cn5C4CC4)CC3)n2)cc1
inactive: HOP-62 NSCLC 12.6% | NCI-H460 lung 19.6% | A549/ATCC NSCLC 11.1% | 786-0 renal 28.9% | COLO 205 colon 11.9%
active: NCI-H23 lung 4.84% | NCI-H322M lung 9.12% | HOP-92 NSCLC -12.6% | NCI-H522 lung -5.07%

CCCCCCCCCCCCCCCCCCOc1ccccc1CC(=O)OCC[N+]1(C)CCOCC1
inactive: NCI-H23 lung 66.5% | NCI-H322M lung 79.8% | HOP-62 NSCLC 55.6% | HOP-92 NSCLC 44.2% | NCI-H522 lung 39.9% | A549/ATCC NSCLC 62.6% | 786-0 renal 68.3% | COLO 205 colon 65.6%

CC1=NN(c2ccc(Cl)cc2)CC1(C)N=O (stereo not given)
inactive: NCI-H23 lung 88.4% | NCI-H322M lung 99.9% | HOP-62 NSCLC 95.8% | NCI-H460 lung 95.9% | HOP-92 NSCLC 83.3% | NCI-H522 lung 44.5% | A549/ATCC NSCLC 99.9% | 786-0 renal 73.1% | COLO 205 colon 67.3%

O=C1NC(=Nc2ccc(O)cc2)S/C1=C\c1cccs1
active: NCI-H460 lung 3.62% | HOP-92 NSCLC -7.99%
inactive: NCI-H23 lung 47.4% | NCI-H322M lung 35.3% | HOP-62 NSCLC 46.7% | A549/ATCC NSCLC 35.4% | 786-0 renal 20.2% | COLO 205 colon 105%

C#CCn1cnc2c(Nc3cccc(NC(=O)CCl)c3)ncnc21
active: NCI-H522 lung -19.1%
inactive: NCI-H23 lung 38.1% | NCI-H322M lung 81.1% | HOP-62 NSCLC 43.5% | NCI-H460 lung 21.8% | HOP-92 NSCLC 35.3% | A549/ATCC NSCLC 44.8% | 786-0 renal 49.2% | COLO 205 colon 18.6%

CCCCCn1sc(=O)n(Cc2ccc(CNC(=O)OCc3ccc4c(Cl)cc(Cl)c(O)c4n3)cc2)c1=O
inactive: NCI-H23 lung 73.2% | NCI-H322M lung 55.7% | HOP-62 NSCLC 41.7% | NCI-H460 lung 27.1% | HOP-92 NSCLC 76.2% | NCI-H522 lung 66.1% | A549/ATCC NSCLC 49.7% | 786-0 renal 61.2% | COLO 205 colon 106%

COc1ccc(NC(=O)c2cccc(C3CCc4c(cc(OC)c(OC)c4OC)O3)c2)cc1 (stereo not given)
inactive: NCI-H23 lung 52.1% | NCI-H322M lung 53.9% | HOP-62 NSCLC 30.7% | NCI-H460 lung 18.2% | NCI-H522 lung 21.8% | A549/ATCC NSCLC 32.1% | 786-0 renal 26.1% | COLO 205 colon 41.3%
active: HOP-92 NSCLC -2.49%

CC[C@@H](c1ccc2cc(OC)ccc2c1)C(C)(C)C(=O)F
inactive: NCI-H23 lung 93.4% | NCI-H322M lung 124% | HOP-62 NSCLC 90.8% | HOP-92 NSCLC 95.1% | NCI-H522 lung 104% | A549/ATCC NSCLC 92.5% | 786-0 renal 109% | COLO 205 colon 90.2%
